JMJD2A Tudor inh: qHTS Assay for Inhibitors of JMJD2A-Tudor Domain; AlphaScreen JMJD2A-Tudor / H3K4me3 peptide binding; Potency, µM (titrated, usually from 114 µM), for the others: top-dose activity change, negative = inhibition, most hits filed as inhibitors; Lysine-specific demethylase 4A (Homo sapiens), O75164; 4.4% of 390,000 active; also: potency is read from the fitted curve at half-maximal effect; % is scaled to controls: 0 for no effect and ±100 for the full control effect; nearly all actives have a fitted effect of over 50% in size
JMJD2E inh: qHTS Assay for Inhibitors of Human Jumonji Domain Containing 2E (JMJD2E); Lysine-specific demethylase 4E (Homo sapiens), B2RXH2; JMJD2E catalytic domain, FDH-coupled NADH fluorescence (FDH is formaldehyde dehydrogenase); Potency, µM (doses to about 57.1 µM), without a hit: top-dose activity change, negative = inhibition, actives largely listed as inhibitors; 1.6% of 230,000 active; active = well fitted inhibition curve with a large enough effect, not every such curve was filed as active; inconclusive = small, poorly fitted or top-dose-only effect, or another doubt; inactive = no such curve, though single readings can be large or run the other way;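 also: potency is read from the fitted curve at half-maximal effect; 0% = wells with enzyme and -100% = buffer wells without enzyme; nearly all actives have a fitted effect of over 50% in size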
PI5P4K alpha inh: qHTS for Inhibitors of phosphatidylinositol 5-phosphate 4-kinase (PI5P4K). Phosphatidylinositol 5-phosphate 4-kinase type-2 alpha (Homo sapiens), P48426. PI5P4Kalpha enzyme, ADP-Glo luminescence, 60 min; stronger effect = lower value. max response, %. 1.2% of 330,000 active; active = max response of -50% or lower; inconclusive = between -30% and -50%; inactive = -30% or higher; also: value at the top dose of about 77 µM; % is scaled to controls: 0 for no effect and ±100 for the full control effect
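Single end-point luminescence (ADP-Glo) quantified ADP from PI5P4Kalpha turnover; ATP 5 microM final, 1 h at RT, 0.1% CHAPS and 0.28 mM EGTA in HEPES pH 7.4.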
BAZ2B block: qHTS Assay for Inhibitors of BAZ2B; Bromodomain adjacent to zinc finger domain protein 2B (Homo sapiens), Q9UIF8; AlphaScreen BAZ2B-H3K14Ac peptide displacement; Potency, µM (titrated, usually from 114 µM), for inactives: top-dose activity change, negative = inhibition, actives largely listed as inhibitors; 4.4% of 360,000 active; AID 504333, 2011; also: potency is read from the fitted curve at half-maximal effect; % is scaled to controls: 0 for no effect and ±100 for the full control effect; nearly all actives have a fitted effect of over 60% in size
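Multi-concentration screen (max 110 uM) measuring displacement of acetylated histone H3 peptide from BAZ2B by AlphaScreen, using 50 nM protein, 50 nM peptide and 10 ug/mL streptavidin donor plus Ni-chelate acceptor beads.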
HP1b binding inh: HTS for Inhibitors of HP1-beta Chromodomain Interactions with Methylated Histone Tails | Chromobox protein homolog 1 (Homo sapiens), P83916 | AlphaScreen HP1-beta / biotin-H3K9me3 peptide binding | Potency, µM (doses to about 114 µM), without a hit: top-dose activity change, negative = inhibition, most hits filed as inhibitors | 0.56% of 390,000 active | AID 540317, 2011; also: potency is read from the fitted curve at half-maximal effect; nearly all actives have a fitted effect of over 70% in size
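Compound inhibition of the preformed complex between 50 nM HP1-beta and 50 nM biotinylated H3K9me3 peptide was read by AlphaScreen. Buffer was PBS pH 7.4 with 0.01% Tween-20. Incubations ran 30 min at room temperature, with 10 ug/mL donor/acceptor beads.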
L3MBTL1 block: qHTS Assay for the Inhibitors of L3MBTL1 | Lethal(3)malignant brain tumor-like protein 1 (Homo sapiens), Q9Y468 | AlphaScreen L3MBTL1–H3K9me1 peptide binding | Potency, µM (series often up to 57.1 µM), for the others: at the top dose activity, negative = inhibition, usual class: inhibitors | 0.66% of 230,000 active | AID 485360, 2010; also: potency is read from the fitted curve at half-maximal effect; % is scaled to controls: 0 for no effect and ±100 for the full control effect; nearly all actives have a fitted effect of over 60% in size
Target sequence (Q9Y468 whole entry, looked up): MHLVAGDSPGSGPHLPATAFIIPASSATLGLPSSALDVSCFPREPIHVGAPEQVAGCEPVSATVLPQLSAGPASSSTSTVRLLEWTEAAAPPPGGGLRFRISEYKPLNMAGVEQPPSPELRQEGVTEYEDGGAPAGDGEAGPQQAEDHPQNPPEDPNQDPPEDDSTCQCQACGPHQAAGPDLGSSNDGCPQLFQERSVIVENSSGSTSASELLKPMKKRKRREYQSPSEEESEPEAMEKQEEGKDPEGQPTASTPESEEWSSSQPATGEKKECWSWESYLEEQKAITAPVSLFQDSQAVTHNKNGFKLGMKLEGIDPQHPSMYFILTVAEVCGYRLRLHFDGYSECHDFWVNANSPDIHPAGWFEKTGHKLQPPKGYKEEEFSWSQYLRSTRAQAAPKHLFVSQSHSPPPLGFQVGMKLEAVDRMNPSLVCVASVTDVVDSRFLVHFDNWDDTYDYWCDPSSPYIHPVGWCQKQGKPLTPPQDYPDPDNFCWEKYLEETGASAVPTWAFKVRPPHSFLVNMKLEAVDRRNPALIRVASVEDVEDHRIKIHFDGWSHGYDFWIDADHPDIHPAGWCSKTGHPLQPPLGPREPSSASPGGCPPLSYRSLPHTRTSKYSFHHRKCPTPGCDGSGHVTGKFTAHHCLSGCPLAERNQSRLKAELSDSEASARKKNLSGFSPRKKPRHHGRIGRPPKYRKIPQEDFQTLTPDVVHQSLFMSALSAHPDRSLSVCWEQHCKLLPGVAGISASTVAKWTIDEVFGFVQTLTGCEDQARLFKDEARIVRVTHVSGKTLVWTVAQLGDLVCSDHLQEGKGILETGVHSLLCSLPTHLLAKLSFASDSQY
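AlphaScreen proximity signal between nickel-chelate acceptor and streptavidin donor beads (final 10 ug/mL) reports binding of 50 nM L3MBTL1 to 75 nM biotin-H3 K9me1 peptide; complex incubated with compounds 30 min at room temperature; cefsulodin titration as control.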
* hit, by the source's call; ? = inconclusive; · = no result given; [ ] = another dose, or the depositor's remark. Most compounds without a hit are left out; they make up all but 5.7% or so of the library. Unless noted, calls follow the shape of the dose curve; as a rule, active = well fitted inhibition curve with a large enough effect; inconclusive = small, poorly fitted or top-dose-only effect; inactive = no such curve, though single readings can be large or run the other way.

SMILES	JMJD2A Tudor inh	JMJD2E inh	PI5P4K alpha inh	BAZ2B block	HP1b binding inh	L3MBTL1 block
O=C(C1Cc2ccccc2CN1S(=O)(=O)c1ccc(F)cc1)N1CCOCC1 (configuration not stated)	-13.4%	2.0%	·	-4.0%	16.3%	·
O=S(=O)(c1ccc2ccccc2c1)N1CCN(Cc2ccccn2)CC1	3.16µM*	-0.3%	-1.6	79.4µM*	-9.0%	-35.4%
CN(C)c1ccc(N=C/C=C2/N(C)c3ccccc3C2(C)C)cc1	39.8µM*	?	5.7	20µM*	?	?
Cc1cc2c(s1)c1cnn(Cc3ccc(F)c(Cl)c3)c(=O)c1n2C	-22.6%	·	·	·	·	·
COC(=O)c1ccc(NC(=O)CC2C(=O)N(c3cccc(OC)c3)C(=O)N2Cc2cccs2)cc1 (configuration not stated)	0.7%	·	·	-12.1%	24.2%	·
COc1ccc(S(=O)(=O)n2oc(=O)cc2-c2ccccc2)cc1	-15.0%	-4.0%	-1.0	56.2µM*	13.3%	·
O=C(CSc1ccsc1[N+](=O)[O-])NCc1ccco1	?	1.7%	-70.7*	-38.4%	-7.4%	?
CCn1c(N)c(C(=O)NCC2CCCO2)sc1=S (configuration not stated)	?	-16.4%	?	79.4µM*	11.2µM*	-3.5%
N#Cc1cccc(NC(=O)Cn2nc(Cc3ccncc3)c3ccccc3c2=O)c1	-2.3%	·	·	-3.6%	29.0%	·
Oc1c(C(Nc2ccccn2)c2cccnc2)cc(Cl)c2cccnc12 (configuration not stated)	39.8µM*	?	0.6	11.2µM*	0.2%	?
Cc1c[n+]([O-])n(-c2ccc(C(=O)O)cc2)n1	?	-3.5%	-25.7	56.2µM*	6.0%	·
Cc1ccc(-c2cc(-c3ccc4c(c3)OCO4)c(C#N)c(N)n2)o1	6.8%	?	·	·	33.1%	-1.8%
COc1cc(C(=O)N=c2sccn2C)c([N+](=O)[O-])cc1OC	-25.3%	·	1.3	4.5%	14.1%	·
CCOC(=O)c1ccc(N=Nc2c(C)c(C#N)c(O)[nH]c2=O)cc1	?	4.6%	?	?	20.3%	·
O=C(Nc1nc(-c2ccccn2)cs1)C12CC3CC(CC(O)(C3)C1)C2	-5.3%[11.4 µM]	?	-7.1	14.1µM*	?	?
Cc1cc(C(=O)OCC(=O)N(C)c2c(N)n(Cc3ccccc3)c(=O)[nH]c2=O)c(C)n1-c1ccccc1	-5.5%	·	0.3	6.3%	24.6%	-4.5%
CCOC1=C/C(=C/c2c(N)n3nc(S(=O)(=O)CC)sc3nc2=O)C=CC1=O	-19.1%	-25.4%	-55.9*	-27.8%	5.4%	-14.9%
Cc1cc(OCCCCn2ccnc2)cc(C)c1Cl	?	2.2%	-9.6	?	-0.3%	·
COc1ccc(C(C(N)=O)c2ncc(C(F)(F)F)cc2Cl)cc1OC (configuration not stated)	-2.8%	6.5%	-3.0	-0.6%	37.0%	8.2%
CSCC[C@H](N)C(=O)N1CCC(C(=O)N[C@H](C(=O)NCc2ccccc2F)C(C)C)CC1	-8.8%	·	2.8	-37.1%	29.5%	·
COC1=CC(=O)C(O)=C(CCCCCCC/C=C/CCCCCCCC2=C(O)C(=O)C=C(OC)C2=O)C1=O	44.7µM*	·	-75.1*	·	?	·
COc1ccc(-n2c(=O)c3c4c(sc3n3c(=S)[nH]nc23)CCC4)cc1	10µM*	-14.9%	-9.7	-14.4%	15.5%	2.3%
CSc1ccccc1NC(=O)CN(C)C(C)C(=O)NCc1ccc2c(c1)OCO2 (configuration not stated)	5.01µM*	·	-2.0	·	?	-3.8%
Cn1c(=O)c(Nc2ccc(O)cc2)c2c3c(cccc31)C(=O)c1ccccc1-2	7.94µM*	-5.1%	?	6.31µM*	17.8µM*	25.1µM*
COC(=O)c1ccccc1NC(=O)NCc1ccc2c(c1)CCN2C(=O)c1ccccc1	-31.6%	·	·	-19.3%	9.3%[57 µM]	·
SMILES	JMJD2A Tudor inh	JMJD2E inh	PI5P4K alpha inh	BAZ2B block	HP1b binding inh	L3MBTL1 block
CCN(C(=O)COc1cccc2cccnc12)C1CCS(=O)(=O)C1 (configuration not stated)	-27.5%	?	1.3	50.1µM*	-12.1%	-13.1%
S=c1[nH]nc(-c2cccs2)n1Cc1ccccc1	?	?	-13.6	-32.9%	-30.0%	-2.2%
Cc1c(NS(=O)(=O)c2cccc(C(=O)NCc3ccco3)c2)c(=O)n(-c2ccccc2)n1C	63.1µM*	·	-15.6	·	-36.1%	·
Cc1ccc(-n2c(-c3ccccc3)n[nH]c2=S)c(C)c1	?	·	-0.5	-5.3%	41.1%	-7.2%
O=C(NC(=S)Nc1ccc(N2CCOCC2)cc1)c1ccc2c(c1)OCCO2	20µM*	-5.1%	-17.8	?	-24.7%	-24.1%
O=C(COc1ccccc1-c1ccccc1)NNC(=O)NC1CCCCC1	-4.1%[57.1 µM]	11.7%	-4.6	-25.1%	22.2%	-0.2%[11.4 µM]
COc1ccc2sc(N(CCCN(C)C)C(=O)c3ccc(C(=O)c4ccccc4)cc3)nc2c1	50.1µM*	·	3.9	?	-30.9%	-17.0%
CCCNC(=O)C1(C)CCN(C(=O)C2(c3ccc(Cl)cc3)CCCC2)C1 (configuration not stated)	·	·	-3.7	·	·	·
CCOC(=O)c1nn(-c2ccc(OC)cc2)c(=O)c2c(NC(=O)Cc3ccccc3)scc12	-12.3%	·	·	·	·	·
O=C(On1c(-c2ccccc2)nc2ccccc2c1=O)c1ccco1	89.1µM*	20µM*	·	-29.2%	-3.9%	·
CCCCn1c(NCc2ccccc2NS(=O)(=O)c2ccc(C)cc2)nc2ccccc21	-7.5%	0.0%	9.4	-30.5%	4.5%	-8.3%
N=C1C2=C3Sc4ccccc4N3CCCC2=NN1c1cccc(S(=O)(=O)O)c1	-19.0%	?	-53.4*	?	22.9%	1.6%
O=C1/C(=C/c2cccs2)SC(=S)N1NS(=O)(=O)c1ccccc1	?	-1.6%	-72.8*	?	20.1%	-13.5%
Cc1ccnc2c1ccc1c(C)ccnc12	7.08µM*	·	4.2	4.47µM*	48.0%	-85.9%
COc1ccc(-c2nc3c4ccccc4n(CC(=O)N4CCN(c5ccc(F)cc5)CC4)c(=O)n3n2)cc1	-11.7%	·	·	14.9%	71.4%	·
Cc1cccc2nc(-c3cccnc3)c(Nc3ccc(C(C)C)cc3)n12	-15.4%	·	·	-12.9%	-0.2%	·
CCn1c2ccccc2c2cc(CNCc3ccc(OC)cc3OC)ccc21	?	3.4%	-1.4	44.7µM*	?	-22.9%
